{"source": "the OligoGym collection", "data": [{"target": "KIAA0564", "test": "pooled miR-30 sensor sort-seq; sequence = guide strand", "settings": "shRNA", "values": [{"sequence": "TTGAATATAACAACTTAAGTTG", "sensor-assay potency score (higher = more potent)": -0.73}, {"sequence": "TTTTTCTTTGTAGAACACCAGC", "sensor-assay potency score (higher = more potent)": -1.28}, {"sequence": "TAGAACATCCAGCACAGTCAGG", "sensor-assay potency score (higher = more potent)": -1.28}, {"sequence": "TTTGCCAGAACAATCATCCTAA", "sensor-assay potency score (higher = more potent)": 0.448}, {"sequence": "TTAACCTTTGCAATACAGCAAG", "sensor-assay potency score (higher = more potent)": -0.99}, {"sequence": "TCTTTGTAGAACACCAGCCAGT", "sensor-assay potency score (higher = more potent)": -0.952}, {"sequence": "TAACAACTTAAGTTGGTCCTTG", "sensor-assay potency score (higher = more potent)": 0.426}]}, {"target": "KIAA0664", "test": "pooled miR-30 sensor sort-seq; sequence = guide strand", "settings": "shRNA", "values": [{"sequence": "TTCTTCTTGAAGGTCGGGCTGA", "sensor-assay potency score (higher = more potent)": -0.121}, {"sequence": "TTGCACTCGACCGAGGAGCAGA", "sensor-assay potency score (higher = more potent)": -0.997}, {"sequence": "TTGCTCTCGTAGACTCGGGCGA", "sensor-assay potency score (higher = more potent)": -0.673}, {"sequence": "TGCATCTTGGTCTCCTCGCTGG", "sensor-assay potency score (higher = more potent)": -0.849}, {"sequence": "TTGGAGACCAGCTCGTCGGCGG", "sensor-assay potency score (higher = more potent)": -0.677}, {"sequence": "TTGAAGGTCGGGCTGATCTGGT", "sensor-assay potency score (higher = more potent)": -0.0579}, {"sequence": "TACGTCTTGAAGATGTGCTTGG", "sensor-assay potency score (higher = more potent)": 0.188}, {"sequence": "TTGACGTGCTTGACCACGGGGA", "sensor-assay potency score (higher = more potent)": -0.0674}, {"sequence": "AAGTTCTTCTTGAAGGTCGGGC", "sensor-assay potency score (higher = more potent)": -0.0493}, {"sequence": "TTGAGCACGTCCTCCTCGGTGA", "sensor-assay potency score (higher = more potent)": -0.45}, {"sequence": "TTTCTTCTGCAGCACAGCGAAG", "sensor-assay potency score (higher = more potent)": -1.66}, {"sequence": "TTTTCTTCTGCAGCACAGCGAA", "sensor-assay potency score (higher = more potent)": -0.902}]}, {"target": "KIAA0930", "test": "pooled miR-30 sensor sort-seq; sequence = guide strand", "settings": "shRNA", "values": [{"sequence": "TTGCTGTACTTGTAGAAGCCAA", "sensor-assay potency score (higher = more potent)": -0.811}, {"sequence": "TAAGTGTGCATAGAGAAGGAAG", "sensor-assay potency score (higher = more potent)": -1.42}, {"sequence": "ATAGAAAAGCATGTCGTCCTGC", "sensor-assay potency score (higher = more potent)": 0.0437}, {"sequence": "TTCTTGAGCGCCTCGTAGCGGA", "sensor-assay potency score (higher = more potent)": -0.914}, {"sequence": "TTATGGATGTGAATGTCCCCGC", "sensor-assay potency score (higher = more potent)": -0.555}, {"sequence": "TTCTCCATGAAGTAGGTGGAGA", "sensor-assay potency score (higher = more potent)": -1.12}, {"sequence": "TCACCTGTAGACACTCGGCTGA", "sensor-assay potency score (higher = more potent)": -0.216}, {"sequence": "TTTGTCACTAGCCACCAGCTCC", "sensor-assay potency score (higher = more potent)": -0.835}, {"sequence": "TTCAGCTTCAGCCAGGACCCGA", "sensor-assay potency score (higher = more potent)": -1.04}, {"sequence": "AAAAGCATGTCGTCCTGCCGGG", "sensor-assay potency score (higher = more potent)": -0.426}, {"sequence": "TTCTTCATCTCAGCGATCCGGT", "sensor-assay potency score (higher = more potent)": -0.0677}, {"sequence": "AAGTAGGTGGAGAACATCCAAG", "sensor-assay potency score (higher = more potent)": -1.37}]}, {"target": "KIAA1217", "test": "pooled miR-30 sensor sort-seq; sequence = guide strand", "settings": "shRNA", "values": [{"sequence": "TACACTTTGAGGAGTGATCTGT", "sensor-assay potency score (higher = more potent)": 0.221}, {"sequence": "TTCTTCAATGAACAAGCTCTGC", "sensor-assay potency score (higher = more potent)": -0.544}, {"sequence": "TTCTCGATAGACACTGCCCTGT", "sensor-assay potency score (higher = more potent)": -0.436}, {"sequence": "TTGAACTTCCATTCTGTGCCTT", "sensor-assay potency score (higher = more potent)": 0.894}, {"sequence": "TATTTTGTAGCTCTGGTCTGTG", "sensor-assay potency score (higher = more potent)": 0.157}, {"sequence": "TTTTTTTAAATGTAACTCCGAC", "sensor-assay potency score (higher = more potent)": -0.293}, {"sequence": "TTTGCTTGAACTTCCATTCTGT", "sensor-assay potency score (higher = more potent)": 0.925}, {"sequence": "TGAACTTCCATTCTGTGCCTTG", "sensor-assay potency score (higher = more potent)": 0.302}, {"sequence": "TTTCTCGATAGACACTGCCCTG", "sensor-assay potency score (higher = more potent)": -1.06}]}]}
